Consider 40 compounds from ChEMBL document CHEMBL3988442, “University of Dundee, Small-Polar-MMV Screening Library” (2021).

The test has as its target T1, Arginase-2, mitochondrial (Homo sapiens) (UniProt P78540).
T1 sequence (whole entry): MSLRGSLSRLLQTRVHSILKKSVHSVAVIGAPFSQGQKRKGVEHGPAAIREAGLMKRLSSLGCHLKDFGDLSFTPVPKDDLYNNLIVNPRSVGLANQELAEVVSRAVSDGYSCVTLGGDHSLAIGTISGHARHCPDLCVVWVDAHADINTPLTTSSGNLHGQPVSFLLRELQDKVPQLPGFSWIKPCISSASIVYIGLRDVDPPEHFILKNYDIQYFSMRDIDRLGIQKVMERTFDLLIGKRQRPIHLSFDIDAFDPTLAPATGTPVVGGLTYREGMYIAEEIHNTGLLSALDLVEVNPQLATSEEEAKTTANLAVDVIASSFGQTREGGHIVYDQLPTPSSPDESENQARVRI
Put plainly: in vitro enzyme assay to detect the production of urea directly proportional to the activity of Arginase II. Conditions: 33.3 µM. In kind it is functional. Further details: scale not given: in the data most compounds retested in dose-response had high values.
Regarding `c1cnn(Cc2nnc(C3CCN(C4CCOCC4)CC3)n2C2CC2)c1`, the Percent Effect was found to be 5.73%. Take `CCOc1ccccc1C(CC(=O)Nc1ccc(C)cn1)NC(C)=O` (stereo not given): the Percent Effect was 1.15%.

With `Cc1nc(C)n(CC2CN(Cc3cccnc3)CCO2)n1` (stereo not given), the Percent Effect was 2.52%. As for `CCOc1ccc(C#N)cc1NCC(=O)Nc1cc(F)ccc1F`, the figure is -29.7%. In the case of `COCC1CN(C(=O)C2=CCCCC2)Cc2cnn(CC3CC3)c21` (stereo not given), the Percent Effect is -4.52%. Consider `O=S1(=O)COCCN1Cc1cccc(Cl)c1`, for which the Percent Effect is -1.91%. For `COCCN(Cc1nc2c(cnn2C)c(=O)[nH]1)Cc1ccco1` the value was 5.61%; for `O=C(c1ccc(F)cc1)N1CCN2C[C@H](OCc3ccccn3)C[C@H]2C1`, 1.59%; for `CCO[C@@H]1CCN(C(=O)c2ccc[nH]2)[C@@H]1Cc1cnn(C)c1`, 3.5%.

`O=C1C[C@H]2[C@@H](CCN2C(=O)c2ccccc2)N1CCN1CCOCC1`: the Percent Effect is -2%. `CC(NC(=O)NCCCn1cccn1)c1ccc2c(c1)NC(=O)CO2` (stereo not given): the Percent Effect was -3.42%. On to `CCc1nc(C(=O)N2CCCC2)nn1-c1ccccc1Cl`, for which the Percent Effect was determined as 2.16%. As for `CN(CCOc1cccc(CNC(=O)C2CC2)c1)C1CCOCC1`, the Percent Effect was found to be 3.33%. As to `CC(C)C1CN(C(=O)c2ccc(N3CCCC3)nc2)CCS1` (stereo not given), the Percent Effect came to 0%.

Regarding `O=C(CCn1ccccc1=O)Nc1ccc(F)c(Cl)c1`, the Percent Effect turned out to be 3.72%. `CCS(=O)(=O)c1ccccc1N1CCC(NC(=O)NC2CCCC2)CC1`: the Percent Effect is -3.14%.

Regarding `O=C(NS(=O)(=O)c1cc(Cl)sc1Cl)c1cccc2c1OCCO2`, the Percent Effect is -1.36%. Consider `CN(C)C(=O)CNC(=O)c1ccc(Cl)cc1F`, for which the Percent Effect is -65.1%. As for `COc1cccc(N2CCN(CCC(=O)NC3CCCC3)CC2)c1`, the Percent Effect was -22.5%. As for `c1csc(CN2Cc3nccn3CC(Cn3cncn3)C2)n1` (stereo not given), the Percent Effect was 3.19%.

`Cc1cc2nc(SCC(=O)N3CCCC3)n(-c3ccccc3)c(=O)c2[nH]1`: the Percent Effect turned out to be 9.47%. On to `Cc1ccc(CN2CCCC3(CCN(S(C)(=O)=O)C3)C2)o1` (stereo not given), for which the Percent Effect is -4.43%.

With `CC(NC(=O)NCC1(N2CCCCC2)CCCCC1)c1nncn1C` (stereo not given), the Percent Effect is 0%. Take `CCOc1ncccc1C(=O)N(C)Cc1ncc(C)c(OC)c1C`: the Percent Effect was determined as 6.95%. On to `Cc1cc(C[C@@H]2COC[C@H]2NCc2ccc(Br)s2)on1`, for which the Percent Effect was -7.19%. Take `CC(C)N1CCC(Cc2cncc(-c3ccccc3C(=O)O)n2)CC1`: the Percent Effect is 0.699%. As for `Cc1ccc2oc(CNC(C)c3nnc4n3CCCC4)cc2c1` (stereo not given), the Percent Effect was -2.5%. Regarding `CC(=O)N1CCN(C(=O)NCc2csc(Br)c2)CC1`, the Percent Effect is -0.554%. Take `CCc1noc(C(C)N2CCN(Cc3nc(C)c(C)o3)CC2)n1` (stereo not given): the Percent Effect was -0.766%.

As for `CC(C)c1csc(C2CCCN(C(=O)c3ncccn3)C2)n1` (stereo not given), the Percent Effect was -0.744%. Consider `CC(C)(C)N1CC(C(=O)N2CCN(CCn3cccc3)CC2)CC1=O` (stereo not given), for which the Percent Effect worked out at 22.4%.

As for `CC(C)c1nc(C2CCCN2CCc2ccncc2)no1` (stereo not given), the Percent Effect was -0.356%.

For the compound `CC(=O)NCc1ccc(C(=O)N2CCCC2c2cnn(C)c2)o1` (stereo not given), the Percent Effect came to 3.24%.

In the case of `CC(C)NC(=O)c1n[nH]c(-n2cnnc2)n1`, the Percent Effect was -4.05%. With `Cc1cc(C)n(CC2CN(Cc3nc(-c4ccoc4)no3)CCO2)n1` (stereo not given), the Percent Effect is -2.81%. As for `Cc1nn(C)c(N2CCOCC2)c1CNCc1ccc(Cl)s1`, the figure is 1.9%; as for `CC(=O)N1CCCN(c2nccc(-c3cn(C)nc3C)n2)CC1`, 0%.

In the case of `Cc1scc(C(=O)N2CCC3(CCCN(C)C3=O)C2)c1-c1ccccc1` (stereo not given), the Percent Effect came out at 1.91%. Regarding `Cc1cccc2[nH]c(C3CCN(C(=O)c4ccnn4C)CC3)nc12`, the Percent Effect is -23.4%.

In the case of `Cc1cccc(CN2CCc3c(nc(N4CCCCC4C)[nH]c3=O)C2)n1` (stereo not given), the Percent Effect was determined as 0.232%.
